Compounds with a hit are over-represented: about 6.8% of the library has one in this group of screens.
Spn MK inh = S. pneumoniae MK inhibitors, primary screen, biochemical, PK/LDH-coupled NADH absorbance; mevalonate kinase [Streptococcus pneumoniae D39]; purified MK, PK/LDH-coupled NADH absorbance 340 nm; inhibition, % at 10 µM; hit rate 0.48% among 65,000;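 active = ranked among the strongest by inhibition in the single 10 µM screen, a fixed top-ranked set picked for dose follow-up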
NADH enzymes = inhibitors of PK/LDH coupling enzymes, profiling panel, artefact control, biochemical, MLSMR library; hit rate 0.02% among 65,000; IC50, µM (doses to about 10 µM); AID 774, 2007; coupled PK/LDH NADH assays, four targets;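 active = single-dose screening hits from any of four coupled enzyme assays that gave an IC50 when retested across doses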;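 also: the DPM-DC format reads NADH fluorescence rather than 340 nm absorbance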
DPM-DC inhibit = S. pneumoniae DPM-DC inhibitors, primary screen, biochemical, PK/LDH-coupled NADH fluorescence; calls only at 10 µM; AID 556, 2006; purified DPM-DC; diphosphomevalonate decarboxylase (Streptococcus pneumoniae D39); hit rate 0.49% among 65,000;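 active = the 320 compounds with the highest percent inhibition in the single-dose primary screen, excluding strongly autofluorescent ones, cut at about 32% in these data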;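 also: kinetic rate of NADH fluorescence loss reporting ADP formed by the decarboxylase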
A340 absorber = compound light absorbance at 340 nm, profiling panel, artefact control, biochemical, MLSMR library, data from PS, PMK, MK assays; 65,000 tested, under 10 active; compound absorbance at 340 nm, fold over control; AID 708, 2007; fold change at 10 µM;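 active = at 10 µM dose, initial 340 nm absorbance at least 2 fold that of control wells; inactive = change under 2 fold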;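 also: initial absorbance extrapolated from kinetic A340 decline of NADH oxidation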
Fluor 339 460 = intrinsic fluorescence of library compounds, ex339/em460 – biochemical, MLSMR library, data from DPM-DC assay, artefact control, profiling panel; AID 709, 2007; fluorescence fold increase at 10 µM; hit rate 5.5% among 65,000; compound autofluorescence, ex339/em460 nm, NADH buffer; active compounds read high; 1 = no-compound wells, NADH background;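 active = at 10 µM, mean starting fluorescence two-fold or more over control wells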;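 also: signal is the first read of a kinetic run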
PMK inhibit = S. pneumoniae PMK inhibitors, primary screen, biochemical, mevalonate pathway, pilot trial included; phosphomevalonate kinase (Streptococcus pneumoniae D39); purified PMK, PK/LDH-coupled NADH absorbance 340 nm; inhibition, % at 10 µM; hit rate 0.49% among 65,000;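 active = top-ranked compounds by inhibition in the single 10 µM screen, taking a fixed number of the strongest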
Numbers stand for hits; i = inactive; nt = no result shown; + = active, no number.

SMILES	Spn MK inh	NADH enzymes	DPM-DC inhibit	A340 absorber	Fluor 339 460	PMK inhibit
COc1ccc(-c2cc(C(=O)NCCN3CCOCC3)c3ccccc3n2)cc1	i	i	nt	i	4.89	i
Clc1ccc(-n2nnnc2Sc2ncnc3sccc23)cc1	i	i	i	i	i	i
Cc1ccc(S(=O)(=O)N2CCOCC2)cc1C(=O)NCc1ccco1	i	i	i	i	i	i
CN(Cc1ccccc1)S(=O)(=O)c1ccc(C(=O)Nc2nnc(C3CC3)o2)cc1	i	i	i	i	i	i
COc1cc(OC)c(-c2nn3c(-c4cccnc4)nnc3s2)cc1OC	i	i	nt	i	3.9	i
CC(C)OCCCn1c(-c2ccco2)nc2nc3ccccc3nc21	i	i	nt	i	3.8	i
CCOC(=O)Cc1c(C)c2c(C)nn(-c3ccccc3)c2oc1=O	i	i	i	i	2.28	i
O=C(CSc1nnc(CNc2ccc(Cl)cc2)o1)Nc1nc2c(s1)CCCC2	i	i	i	i	i	i
COc1ccccc1Oc1coc2cc(OC(=O)N3CCOCC3)ccc2c1=O	i	i	i	i	i	i
Cc1ccc2c(c1)c1ncnc(N3CCN(c4ccccc4)CC3)c1n2C	i	i	i	i	i	i
N#Cc1c(N)n(CCOC(=O)c2cccc(Br)c2)c2nc3ccccc3nc12	i	i	nt	i	2.44	i
COc1ccc(S(=O)(=O)N2CCCC(C(=O)NCc3ccccn3)C2)cc1 (centres undefined)	i	i	i	i	i	i
O=C(C(c1ccccc1)c1ccccc1)N1CCN(Cc2ccncc2)CC1	i	i	i	i	i	i
COc1ccc(-c2ccc(-c3noc(C)n3)c(OC)n2)cc1	i	i	nt	i	3.84	i
CCc1cc2c(-c3ccccc3)cc(=O)oc2c(CN2CCOCC2)c1O	i	i	i	i	2.5	i
CCCC(C(=O)NC1CCCC1)N(CCCN1CCOCC1)C(=O)c1snc(C(N)=O)c1N (centres undefined)	i	i	i	i	2.2	i
OCCCCNc1cccc2ccccc12	i	i	nt	i	3.7	i
O=C1CC(c2cc3c(cc2Br)OCO3)C2=C(CCCC2=O)N1 (centres undefined)	i	i	i	i	i	i
Clc1ccc2c(c1)C1OCCC1C(c1ccco1)N2 (centres undefined)	i	i	nt	i	3.74	i
CC(C)C(=O)Nc1nnc(-c2ccccc2)o1	i	i	i	i	i	i
Cn1c(C(=O)NCCCN2CCCC2=O)cc2c(=O)n(C)c3ccccc3c21	i	i	i	i	i	i
COc1ccc(-c2nc3oc4cc(OC)ccc4c(=O)c3c(=O)n2Cc2ccco2)cc1	i	i	nt	i	3.85	i
Nc1c(C(=O)NCc2ccco2)sc2nc(N3CCOCC3)c3c(c12)CCCC3	i	i	nt	i	2.4	i
Nc1cc(S(=O)(=O)C(F)(F)F)ccc1C(=O)O	i	i	i	i	i	i
Cc1ccc(S(=O)(=O)c2cc3c(=O)n4cccc(C)c4nc3n(CC3CCCO3)c2=N)cc1 (centres undefined)	i	i	i	i	i	i
SMILES	Spn MK inh	NADH enzymes	DPM-DC inhibit	A340 absorber	Fluor 339 460	PMK inhibit
Cc1cc(NCCCN2CCOCC2)n2ncc(-c3ccccc3)c2n1	i	i	i	i	2.1	i
NC(=O)CC(O)c1cccc(Cl)c1 (centres undefined)	i	i	i	i	i	i
Cc1ccc2c(c1)c1ncnc(N3CCOCC3)c1n2C	i	i	nt	i	3.76	i
COc1cccc(C(c2nnnn2Cc2ccc(F)cc2)N2CCC(C(N)=O)CC2)c1OC (centres undefined)	i	i	i	i	i	i
CN(c1ccccc1C(N)=O)S(=O)(=O)c1ccccc1	i	i	i	i	i	i
CCCN(CCC)C(=O)CSc1nc2ccccc2c(=O)n1C1CCCC1	i	i	i	i	i	i
NC(=O)c1nn(-c2ccccc2)nc1N	i	i	nt	i	3.9	i
O=C(Nc1nnc(-c2ccccc2)o1)c1nc2ccccc2s1	i	i	nt	i	2.2	i
CCc1cc2c3c(c(=O)oc2cc1OC)CCCC3	i	i	nt	i	3.8	i
CCOC(=O)C(NC(=O)c1ccccc1)=C1C=C(C)OC(C)=C1	i	i	i	i	i	i
COC(=O)C1=C(C)NC2=C(C(=O)CCC2)C1c1cccs1 (centres undefined)	i	i	i	i	i	i
CCN(CC)CCNC(=O)c1sc2nc(-c3ccccc3)cn2c1C	i	i	i	i	i	i
CCOC(=O)N1CCC(NC(=O)c2cccn3c(=O)c4cc(Br)ccc4nc23)CC1	i	i	i	i	2.24	i
CCN=c1sc(C(=O)NCCc2ccccc2)cc(=O)n1CC	i	i	i	i	i	25
Cc1ccc(C(c2nnnn2CCC(C)C)N2CCN(C)CC2)cc1 (centres undefined)	i	i	i	i	i	i
COC(=O)C(C(=O)OC)N1C(=O)CCC1=O	i	i	i	i	i	i
C=CCn1c(-c2ccc(N)cc2)nc2ccccc21	i	i	nt	i	2.1	i
CN(c1ccccc1)C(c1ccc(F)cc1)c1nnnn1C1CCCC1 (centres undefined)	i	i	i	i	i	i
CCOc1cc2oc(=O)c3c(c2cc1Cl)CCC3	i	i	i	i	i	i
Cc1ccc(C2NC(=O)NC3=C2CCc2ccccc23)cc1 (centres undefined)	i	i	i	i	2.6	i
O=C(O)c1c[nH]c2ccc(S(=O)(=O)N3CCOCC3)cc12	i	i	i	i	i	i
N#CCCn1nc(-c2ccccc2)cc1Nc1ccccc1NC(=O)c1cccs1	i	i	i	i	i	i
CCCCOCCCn1c(-c2ccco2)nc2nc3ccccc3nc21	i	i	nt	i	3.95	i
CN(Cc1ccco1)C(=O)C1CCC(=O)N1Cc1ccc(F)cc1 (centres undefined)	i	i	i	i	i	i
CCc1nc2ccccc2c(=O)n1CCCCn1c(CC)nc2ccccc2c1=O	i	i	i	i	i	i
CC(C)c1nnc(NC(=O)c2cccs2)s1	i	i	i	i	i	i
Cc1nc2ncnn2c(C)c1Cc1ccc(Cl)cc1F	i	i	i	i	i	i
COc1ccc(-c2nnc(N)s2)cc1	i	i	i	i	i	i
Cn1c(=O)c2c(nc(CN3CCOCC3)n2CC(O)CO)n(C)c1=O (centres undefined)	i	i	i	i	i	i
Cc1n[nH]c(C)c1N1C(=O)c2cccc3c(N4CCCCCC4)ccc(c23)C1=O	i	i	i	i	i	32

High-throughput results deposited in PubChem BioAssay by SRMLSC.
